# Most compounds without a hit are left out; they make up all but 3.2% or so of the library.
# p53ts 39C kill = cytotoxicity in p53ts cells at nonpermissive temperature | AID 902 | actives 1.5% (n = 130,000) | Potency, µM (doses to about 46.1 µM), hits mostly cytotoxic | H1299-p53A138V viability at 39C, ATP luminescence, 24 h; further: nearly all actives have a fitted effect of over 55% in size
# p53ts 32C tox = cytotoxicity in p53ts cells at permissive temperature | H1299-p53A138V at 32C, ATP luminescence viability, 24 h | Potency, µM (series often up to 46.1 µM), actives largely listed as cytotoxic | actives 0.93% (n = 130,000) | AID 924; further: nearly all actives have a fitted effect of over 55% in size
#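 H1299-p53 A138V cells (temperature-sensitive p53) exposed 24 h to up to 46 uM compound at 32C, where p53 is wild-type in conformation. Viability read as ATP luminescence and normalised to DMSO and 100 uM tamoxifen. AC50 fitted with the Hill equation.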
# Pol III holo inh = inhibitors of bacterial DNA polymerase III holoenzyme; actives 0.25% (n = 71,000); reconstituted DNA polymerase III holoenzyme replication, biochemical; AID 603; Potency, µM (highest dose often 57.1 µM)
#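 Reconstituted *E. coli* holoenzyme (0.35 nM Pol III, 1 nM beta, 154 nM SSB, 2 nM primase) was preincubated with compound for 15 min at RT. Synthesis on 1.4 nM ssM13Gori ran 35 min, then was stopped with PicoGreen/EDTA and read as dsDNA fluorescence.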
# Tau filament bind = binders of human tau filaments. AID 596. P10636. recombinant tau filaments, thioflavin S fluorescence, 15 h; filaments grown with octadecylsulfate alongside compound. actives 2% (n = 71,000). Potency, µM (doses to about 57.1 µM);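 further: actives lower thioflavin S fluorescence by blocking filaments or displacing dye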
# Target sequence (P10636 whole entry, looked up): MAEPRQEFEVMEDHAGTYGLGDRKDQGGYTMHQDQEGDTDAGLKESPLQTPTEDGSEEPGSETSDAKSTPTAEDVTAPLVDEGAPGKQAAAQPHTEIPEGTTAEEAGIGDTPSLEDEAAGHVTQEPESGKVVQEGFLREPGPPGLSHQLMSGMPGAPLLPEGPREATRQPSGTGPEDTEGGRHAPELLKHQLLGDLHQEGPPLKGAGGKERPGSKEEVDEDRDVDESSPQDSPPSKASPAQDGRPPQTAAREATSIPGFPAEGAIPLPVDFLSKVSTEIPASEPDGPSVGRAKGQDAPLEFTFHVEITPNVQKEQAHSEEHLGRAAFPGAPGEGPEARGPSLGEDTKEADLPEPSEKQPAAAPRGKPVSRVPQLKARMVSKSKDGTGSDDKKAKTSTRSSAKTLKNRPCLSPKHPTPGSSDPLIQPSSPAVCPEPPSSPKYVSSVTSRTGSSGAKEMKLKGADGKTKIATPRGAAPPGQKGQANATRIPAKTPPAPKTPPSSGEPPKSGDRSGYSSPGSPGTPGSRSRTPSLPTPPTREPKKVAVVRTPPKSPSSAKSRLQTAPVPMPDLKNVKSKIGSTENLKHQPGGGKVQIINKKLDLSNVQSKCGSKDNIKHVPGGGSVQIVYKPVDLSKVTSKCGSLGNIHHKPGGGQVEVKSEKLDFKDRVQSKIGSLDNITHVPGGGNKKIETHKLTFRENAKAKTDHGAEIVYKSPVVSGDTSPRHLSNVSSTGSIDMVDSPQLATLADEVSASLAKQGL
#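 ThS-based fibril read: tau 1 uM final, inducer ODS 30 uM final, 37 C for 15 h, ex 450/em 510 nm.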
# YjeE inh = displaces an ADP probe from E. coli YjeE (TsaE). P0AF67. purified YjeE enzyme, qHTS inhibition assay. Potency, µM. actives 0.05% (n = 71,000). AID 605
#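 Purified YjeE (10 uM) with BODIPY Texas Red-labeled ADP probe (2 uM); compounds pin-transferred, 15 min at room temperature. Binding inhibition read as decreased fluorescence polarization; ADP titration as control.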
# ERK AVP inh = inhibitors of vasopressin-stimulated ERK signaling pathway; actives 0.99% (n = 72,000); HEK293-V1b, vasopressin-stimulated pERK AlphaScreen; Potency, µM (highest dose often 57.5 µM), actives largely listed as inhibitors; AID 995; further: nearly all actives have a fitted effect of over 55% in size
#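 Overnight-seeded V1b-HEK293 cells in 1% FBS got compound, then vasopressin (25 nM final, 5 min, 37C), then lysis buffer. AlphaScreen detection of phospho-ERK; activity normalized to basal and full-stimulation controls.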
# Hits are given with their value; 0 = inactive; ? = inconclusive; - = no result shown; ! = a repeat was not active; [ ] = dose if it differs, or a comment. The call rests on the fitted dose curve; in most records, active means well fitted curve in the direction sought with a large enough effect; inconclusive means small, poorly fitted or top-dose-only effect, or another doubt; inactive means no such curve, though single readings can be large; an effect the other way counts as inactive or inconclusive.
SMILES,p53ts 39C kill,p53ts 32C tox,Pol III holo inh,Tau filament bind,YjeE inh,ERK AVP inh
COc1ccc(-c2[nH]c(-c3ccc(O)cc3)nc2-c2ccccc2)cc1,?,0,-,-,-,-
CCOC(=O)c1[nH]c2ccc(OC)cc2c1NC(=S)N1CCN(c2ccc(F)cc2)CC1,0,0,-,-,-,-
O=C(COc1ccc(Cl)cc1)Nc1nc(-c2cccs2)cs1,?,0,0,0,0,25.1µM
CC1=CC(C)(C)N2C(=O)C3(C(C#N)=C(N)Oc4cc(O)ccc43)c3cccc1c32 (stereo not given),0,0,0,4µM,0,0
CCN(CC)c1nc2ccccc2nc1C(C#N)C(=O)NCCc1ccccc1 (stereo not given),0,0,0,0,0,0
CCOC(=O)C1CCCN(c2ccc(NC(=O)c3snc4c(=O)[nH]cnc34)cc2)C1 (stereo not given),0,0,0,15.8µM,0,?
O=Nc1c(-c2c(O)[nH]c3cc(Br)ccc23)[nH]c2ccccc12,13µM,13µM,-,-,-,10µM
CCc1ccc2oc(-c3cc(NC(=O)c4cc(OC)c(OC)c(OC)c4)ccc3O)nc2c1,0,0,-,-,-,-
CCC(=O)Nc1ccc(NC(=O)c2ccco2)cc1,10µM,13µM,0,0,0,0
OCc1nc2ccccc2n1CC(O)Cn1ccc2ccccc21 (stereo not given),0,0,0,0,0,16µM
COCCNC(=O)CSc1nnc(NC(=O)Nc2ccc(C)cc2)s1,?,11.2µM,-,-,-,-
CN(C(=O)CSc1nc2c(c(=O)[nH]1)CCCC2)c1ccccc1,0,0,-,-,-,-
CCN(CC)c1ccc(N)cc1,0,0[1.84 µM],0,13µM,0,?
CCc1ccc(C2c3c(oc4ccc(F)cc4c3=O)C(=O)N2c2nc(C)c(C(=O)OC)s2)cc1 (stereo not given),0,0,-,-,-,-
COCCNc1ncnc2ccc(-c3cccc(NS(C)(=O)=O)c3)cc12,0,0,0,0,0,0
CCCCC(=O)Nc1c(C(=O)N2CCN(c3ccccc3)CC2)oc2ccccc12,16µM,0,-,-,-,-
Cc1ccc(NS(=O)(=O)c2c(C)nc3sc(C)c(C)n3c2=O)cc1F,0,0,-,-,-,-
CCOc1ccccc1NC(=O)Cn1c(=O)n(Cc2ccco2)c(=O)c2cccnc21,0,0,-,-,-,-
Cc1cccc(C2C=C(c3ccc(F)cc3)Nc3nc4ccccc4n32)c1 (stereo not given),10µM,20µM,-,-,-,-
CCN1CCN(c2nc3ccccc3nc2C(C#N)C(=O)OCc2ccccc2)CC1 (stereo not given),0,0,0,1.26µM,0,0
Cn1cccc1C(=O)OCC(=O)c1cc2ccccc2o1,0,0,0,16µM,0,0
Clc1ccc(-c2nnc(NC3=NCCCCC3)o2)cc1,12.6µM,12.6µM,0,0,0,0
O=C(Nc1ccc(Br)cn1)c1ccc2nccnc2c1,0,0,0,15.8µM,0,0
Cc1cc(C)c2c(c1)-c1c(ssc1=S)C(C)(C)N2C(=O)CSc1nncn1C,0,0,0[11.4 µM],2µM,0,0
O=C(c1cc2ccccc2o1)c1cccs1,0,0,0,0,0,0
SMILES,p53ts 39C kill,p53ts 32C tox,Pol III holo inh,Tau filament bind,YjeE inh,ERK AVP inh
COc1ccc(C(=O)Nc2nc(-c3cccs3)cs2)cc1,0,0,0,0,0,?
O=C(Nc1nonc1-c1ccc(Cl)cc1)c1ccccc1F,0,0,-,-,-,-
O=c1cc(-c2ccccc2)oc2cc(O)c(O)cc12,2µM,2.5µM,-,-,-,0
CCOc1cc(C(=O)Nc2ccc3c(c2)OCO3)ccc1OC(F)F,0,0,0,0,0,20µM
O=[N+]([O-])c1ccc(-c2nc(-c3ccc(F)cc3)c(-c3ccncc3)[nH]2)cc1,0,0,-,-,-,20µM
O=c1[nH]c2ccc(Br)cc2c(-c2ccccc2)c1N1CCOCC1,0,0,0,0,0,-
Cc1ccc(C(=O)CSC2=NC(N)=C(C#N)C3(CCCCC3)C2C(N)=O)cc1 (stereo not given),0,0,0[11.4 µM],3.2µM,0,?
CCc1ccccc1Nc1nn2c(=O)c3ccc(C(=O)Nc4ccc(OC)cc4)cc3nc2s1,0,?,-,-,-,-
CC1=C(C(=O)Nc2ccccc2Br)C2(CCC(C)CC2)OC1=O (stereo not given),0,0,-,-,-,-
CCn1c(SCc2ccccc2Cl)nc(=O)c2c(C(=O)OC)cc(C3CC3)nc21,12.6µM,0,-,-,-,-
COc1ccc(-n2cc(-c3ccc4c(c3)OCO4)n(CC(=O)Nc3cc(Cl)ccc3C)c2=O)cc1,10µM,10µM,-,-,-,-
C=CCOC(=O)C(C(C)=O)C(NC(=O)OC)c1ccc2ccccc2c1 (stereo not given),0[9.22 µM],0[9.22 µM],-,-,-,0[11.5 µM]
FC(F)(F)c1cccc(Nc2nc3nonc3nc2Nc2ccc(Cl)cc2)c1,16µM,?,-,-,-,-
CCc1cccc(NC(=O)Cn2c(=O)n(CCC(=O)NCc3ccccc3Cl)c(=O)c3sccc32)c1,13µM,?,-,-,-,-
COc1ccc(S(=O)(=O)N(Cc2nc(-c3ccc(C)cc3)no2)C2CCCCC2)cc1,0,0,-,-,-,-
COc1cccc(Nc2ncc3nc(C)c(=O)n(CCC#N)c3n2)c1,0,0,0,25.1µM,0,?
Clc1ccc(-c2nnc(-c3ccc(Br)o3)o2)c(Cl)c1,0,0,0,0,0,0
Cc1ccc(-n2ncc3c(N(C)C)ncnc32)cc1Cl,7.94µM,?,-,-,-,-
CCOC(=O)Cc1csc(NC(=O)CSc2nnc(-c3ccc(C)cc3)o2)n1,7.9µM,13µM,0,0,0,0
CCC(=O)Nc1ccc(C(=O)Nc2ccc3c(c2)OCO3)cc1,0,0,0,0,0,0
CCc1c(-c2ccccc2)nc2ccccc2c1C(=O)NC(C)c1ccccc1 (stereo not given),0,0,-,-,-,-
CCC(=O)N1c2ccc(S(=O)(=O)CCC(=O)Nc3ccc(Br)c(C)c3)cc2CC1C (stereo not given),0,0,-,-,-,-
Cc1cc2nc(-c3ccc(SCC(=O)N4CCOCC4)nc3)[nH]c2cc1C,7.9µM,6.3µM,?,0,0,0
COc1ccccc1OCc1ccc(C(=O)NC(C)(C)C)o1,0,0,0,0,0,0
O=C(O)[C@H]1CCc2ccc3ccccc3c2[C@H]1c1cccc2ccccc12,0[9.22 µM],0[9.22 µM],0[11.4 µM],0[11.4 µM],0,0[11.5 µM]
Cn1cnc2cc(NC(=O)c3ccco3)ccc21,7.9µM,16µM,0,0,0,0
O=C(Nc1c(F)cc(F)cc1Br)c1ccco1,0,0,0,15.8µM,0,0
CC(=O)Nc1cccc(NC(=O)CSc2ccc(-c3sc(-c4ccccc4)nc3C)nn2)c1,7.9µM,0,-,-,-,-
COc1ccc(C)cc1S(=O)(=O)Nc1cccc(-c2ccc(N3CCCC3)nn2)c1,0,0,-,-,-,-
COc1ccc(CNC(=O)CC(c2ccc(OC)cc2)N2Cc3ccccc3C2=O)cc1 (stereo not given),0,0,-,-,-,-

# High-throughput results (PubChem BioAssay)
